Screening data (PubChem)
Tgondii IFNg: inhibitors of Toxoplasma gondii growth with IFN-gamma | activity change, negative = inhibition, % (no concentration beside the values) | Toxoplasma gondii growth in IFN-gamma-treated host cells; hits give low values | hit rate 3.8% among 69,000; in the data active means activity change below about -70%, passing the limit was not always enough;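 further: host cells are HeLa cells infected with Toxoplasma gondii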
Active calls of the source: *; i = inactive; ! = not active in a repeat. This excerpt belongs to a sample that is enriched for hits.

SMILES	Tgondii IFNg
Cc1cc(CN2CCO[C@@H]3[C@H]2CC[C@H]3OCC(C)C)no1	-7.5
O=C(NCc1cccs1)c1c(O)c2cccnc2n(Cc2ccccc2)c1=O	-110.5*
c1cncc(OC[C@H]2CCC3C(CCN3Cc3ccco3)O2)c1 (stereo partly specified)	-5.6
Cc1nc(C2=CCN(Cc3cccc4ccccc34)CC2)nc(N2CCOCC2)c1C	114.9
CC(=O)O[C@H]1C(=O)[C@@]2(C)C([C@H](OC(=O)c3ccccc3)[C@]3(O)C[C@H](O)C(C)=C1C3(C)C)[C@]1(OC(C)=O)CO[C@@H]1C[C@@H]2O (stereo partly specified)	-74.2*
O=C(O)CN1CCOC2CC(COc3ccccn3)CC21 (stereo unspecified)	-3.8
c1cncc(CN2CCC3(CC(OCC4CC4)CO3)C2)c1 (stereo unspecified)	13.7
COc1ccc(/C=C/C(=O)C2C(=O)N(C)C34CCCC3C2c2ccccc2O4)cc1 (stereo unspecified)	13.3
NC(=O)CC1CC2(CCNCC2)c2cc(F)ccc21 (stereo unspecified)	148.0
COc1ccc(CNC(=O)c2cc3cccnc3n(Cc3ccc(F)cc3)c2=O)cc1	-42.9
CCN(CC)CCN1C[C@H](Oc2cccnc2)[C@@H]2OCCC[C@@H]21	-3.9
CCC[C@@H]1CC2=CC(=O)CC[C@]2(C)[C@H]2CC[C@@]3(C)[C@@H](CC[C@@]3(O)CCC(=O)O)[C@H]12	24.8
CCN(CC)C(C)C(=O)c1ccccc1 (stereo unspecified)	20.7
C=CCOC[C@@H]1CCC[C@@]12CN(Cc1c(C)noc1C)CCO2	-24.3
c1cncc(O[C@H]2CN(Cc3cccs3)[C@H]3CCCO[C@@H]23)c1	1.6
CCO[C@H]1CC[C@@H]2[C@H]1OCCN2Cc1cc(C)on1	-80.8*
CC(C)(C)c1cc(C=C(C#N)C#N)cc(C(C)(C)C)c1O	-79.7*
CCn1ncc(C(=O)N2C[C@H]3CC[C@@H](C2)N3)c1C	-5.7
CCCCNC(=O)c1cc2cccnc2n(Cc2ccccc2)c1=O	-6.1
COCC(=O)N1CC[C@@]2(CN(C)C[C@H]2COCc2cccnc2)C1	-2.5
CC1(C)CN=C(Nc2ccccc2)S1	-26.6
Cc1nccc([C@H]2C[C@@H]3CN(Cc4cc(C)on4)CC[C@H]3O2)n1	i
CN1[C@@H]2CC(O)C[C@H]1[C@@H]1O[C@@H]12 (stereo partly specified)	15.6
O=C(NCCN1CCOCC1)c1cc2cccnc2n(Cc2ccc(F)cc2)c1=O	48.1
CCN1C[C@H]2COC[C@H](CC(=O)NCCc3ccncc3)[C@H]2C1	1.7
SMILES	Tgondii IFNg
c1ccc(CN2CC[C@H]3[C@@H]2CCN3Cc2cccs2)nc1	-13.5
O=C(CNC1Cc2ccccc2C1)Nc1ccc(Cl)cc1C(=O)c1ccccc1Cl	18.0
COc1ccc(NC(=O)c2c(O)c3cccnc3n(Cc3ccccc3)c2=O)cc1	0.1
Fc1ccc(CN2CCc3nc4ccncc4cc3C2)cc1	-37.4
c1cncc(CN2C[C@@H]3COC[C@@]3(Cc3nnc(C4CC4)o3)C2)c1	-34.7
COc1ccc(C(=O)c2c(C)n(CCN3CCOCC3)c3cc(I)ccc23)cc1	7.4
C=C[C@H]1CN2CC[C@H]1C[C@@H]2[C@@H](OC(=O)OCC)c1ccnc2ccc(OC)cc12	3.2
O=C(NC1CCCCCCCCCCC1)c1cc2cccnc2n(Cc2ccccc2F)c1=O	41.9
Cc1ccnc(NC(=O)CCC(=O)N2CCCN3CCC[C@H]3C2)c1	72.2
Cc1ccc(CN2CC[C@H]3[C@@H]2CCN3C(=O)Cc2ccc(F)cc2)o1	-21.4
Cc1ccc(F)c(NC(=O)c2c(O)c3cccnc3n(Cc3ccccc3)c2=O)c1	71.0
CC(C)CN1CC[C@H]2[C@@H]1CCN2C(=O)Cc1ccsc1	12.3
COCCN1CCN(CC2CCOCC2)Cc2cccnc21	-45.5
C=CCN1CC[C@H]2[C@@H]1CCN2C(=O)c1cc(C)on1	19.3
O=C(Nc1ccccc1Cl)c1cc2cccnc2n(Cc2ccc(F)cc2)c1=O	46.0
COc1ccc(OC)c(/C=C/C(=O)C2C(=O)NC34CCCCC3C2c2ccccc2O4)c1 (stereo unspecified)	-73.6*
COCCCNC(=O)c1cc2cccnc2n(Cc2ccccc2)c1=O	37.4
CCOc1ccccc1NC(=O)c1cc2cccnc2n(Cc2ccccc2F)c1=O	0.8
O=C(Nc1ccc(F)c(F)c1)c1c(O)c2cccnc2n(Cc2ccccc2)c1=O	-58.2
Cc1ccc(NC(=O)c2cc3cccnc3n(Cc3ccccc3F)c2=O)cc1	84.6
O=C(NCCCCc1ccccn1)C1CC2(CCNCC2)CN1 (stereo unspecified)	-37.0
Cc1ccc(CN2CC3CC2CN(Cc2c(C)noc2C)C3)o1 (stereo unspecified)	-4.3
C=CCN1CCN(C(C)C)C(=O)C12CCN(c1ncc(F)cn1)C2 (stereo unspecified)	56.7
Cc1n[nH]c(C)c1CCCNC(C)Cc1ccccc1F (stereo unspecified)	-2.0
CSc1ccc(C(=O)C2CCCN(Cc3nc4ccccc4s3)C2)cc1 (stereo unspecified)	1.3
SMILES	Tgondii IFNg
O=C(NCc1ccccc1F)c1c(O)c2cccnc2n(Cc2ccccc2)c1=O	-111.9*
O=C(NCc1ccccc1)c1c(O)c2cccnc2n(Cc2ccccc2)c1=O	-115.6*
N#CC(C#N)=Cc1ccc(O)c(O)c1	-0.2
COc1cc(CC(=O)N2CCCN3CCC[C@H]3C2)cc(OC)c1OC	2.1
COc1ccc(-n2cc(C3=CCN(Cc4nc(C)cc(C)n4)CC3)cn2)cc1	62.0
C=CC1CN2CCC1CC2[C@@H](OC(=O)c1ccc(OC)cc1)c1ccnc2ccccc12 (stereo partly specified)	0.5
CC(=O)OC[C@]12CCC(C)=C[C@H]1O[C@@H]1[C@H](O)[C@@H](OC(C)=O)[C@@]2(C)[C@@]12CO2	-81.1*
Cc1ccc2c(c1)Cc1c(C(=O)NN3CCCCC3)nn(-c3ccc(Cl)cc3Cl)c1-2	-74.6*!
CN(C)CC#Cc1ccc([C@@H]2[C@H](CO)N3CCCCN(C(=O)Cc4ccccn4)C[C@@H]23)cc1	2.7
CN(C)C(=O)CCC(=O)N1C[C@H]2C[C@@H]1CN2	4.0
Cc1cc(C(=O)N2CC[C@H]3[C@@H]2CCN3C)no1	60.2
CC(C)CNC(=O)c1cc2cccnc2n(Cc2ccccc2)c1=O	-94.5*
Fc1cnccc1CN1CCC2(CCN2c2ncccn2)C1 (stereo unspecified)	-22.5
CN1C[C@H]2CCCO[C@H]2[C@H](Nc2ccccn2)C1	9.5
COCCN1CCN(Cc2csc(C)n2)Cc2cccnc21	0.7
C=CCN1CC[C@@H]2[C@@H]1CCN2C(=O)c1cncc(C)c1	-98.4*
Cc1ccc(CNC(=O)c2cc3cccnc3n(Cc3ccc(Cl)cc3)c2=O)cc1	30.5
O=S(=O)(c1ccccc1)N1CC2CNCC2C1 (stereo unspecified)	-45.7
Cc1nccc2c1[nH]c1ccccc12	0.5
CCCNC(=O)N1[C@@H]2c3ccc(-c4ccccc4OC)c(=O)n3C[C@H]1[C@H](CO)[C@H]2C(=O)OC	-11.4
CNC(=O)[C@]12CCO[C@H]1CCN(Cc1cccnc1OC)C2	i
C/C=C(\C)C(=O)N[C@@H](c1ccccc1)[C@@H](O)C(=O)O[C@H]1C[C@@]2(O)[C@@H](OC(=O)c3ccccc3)[C@@H]3[C@]4(OC(C)=O)CO[C@@H]4C[C@H](O)[C@@]3(C)C(=O)[C@H](OC(C)=O)C(=C1C)C2(C)C	-89.1*
C[C@@H]1C[C@@H]([C@H](O)CC2CC(=O)NC(=O)C2)C(=O)[C@@H](C)C1	-78.7*
O=C(Nc1ccc(Br)cc1F)c1cc2cccnc2n(Cc2ccc(F)cc2)c1=O	30.5
CC(=O)N1CC2CC1CN(Cc1ccoc1)C2 (stereo unspecified)	56.2
